# Screening data from PubChem BioAssay.
# CYP2C19 activ = human CYP2C19 activators, primary screen, biochemical, luminescence; Cytochrome P450 2C19 (Homo sapiens), P33261; recombinant CYP2C19, luciferin-H EGE luminescence; stronger effect = higher value; 0 = fully inhibited enzyme, 1 = untreated enzyme; activation factor at 5 µM; 96,000 tested, under 10 active; AID 1025, 2008;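 active means activation factor of at least 2 at 5 µM in the primary screen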;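 further: 0 = wells with 2.5 mM tranylcypromine and 1 = vehicle-only wells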
# PLK1 inh = human PLK1 kinase inhibitors, primary screen, biochemical, TR-FRET. recombinant PLK1 kinase, TR-FRET peptide phosphorylation. inhibition, % at 10 µM. Serine/threonine-protein kinase PLK1 (Homo sapiens), P53350. 97,000 tested, 0.53% active;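 active means inhibition of 50% or more in the single-concentration screen; inactive means inhibition below 50%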;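 further: 0% = DMSO max control and 100% = H-89 dihydrochloride min control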
# Target sequence (P53350 whole entry, looked up): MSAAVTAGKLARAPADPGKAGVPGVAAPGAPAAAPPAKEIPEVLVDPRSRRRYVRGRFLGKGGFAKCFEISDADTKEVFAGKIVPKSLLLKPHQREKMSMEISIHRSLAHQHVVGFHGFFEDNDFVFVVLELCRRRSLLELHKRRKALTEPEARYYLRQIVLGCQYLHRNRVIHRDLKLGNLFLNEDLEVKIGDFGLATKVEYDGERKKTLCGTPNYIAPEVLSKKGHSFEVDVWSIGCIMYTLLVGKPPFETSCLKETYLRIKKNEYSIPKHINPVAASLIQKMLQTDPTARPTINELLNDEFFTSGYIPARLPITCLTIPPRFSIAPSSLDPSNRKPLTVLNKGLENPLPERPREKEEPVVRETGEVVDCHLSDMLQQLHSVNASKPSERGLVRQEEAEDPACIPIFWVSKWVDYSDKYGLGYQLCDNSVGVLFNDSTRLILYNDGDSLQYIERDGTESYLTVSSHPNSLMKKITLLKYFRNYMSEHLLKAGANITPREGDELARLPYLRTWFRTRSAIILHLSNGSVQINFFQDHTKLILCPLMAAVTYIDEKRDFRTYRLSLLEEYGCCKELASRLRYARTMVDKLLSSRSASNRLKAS
# CYP2C19 inh = blockers of cytochrome P450 2C19 activity – biochemical, luminescence, ADME assay, primary screen. 96,000 tested, 21% active. inhibition, % at 5 µM. P33261. CYP2C19 Supersomes, luciferin-H EGE luminescence, 30 min;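 active means CYP2C19 inhibition above a set limit at 5 µM in the primary screen, cut at about 50% in these data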;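 further: plate controls were negative control wells for no effect and 2.5 mM tranylcypromine positive control for full effect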
# PLK1 PBD inh = Plk1 polo box domain binding inhibitors, primary screen, biochemical, fluorescence polarization; Serine/threonine-protein kinase PLK1 (Homo sapiens), P53350; Plk1 PBD phosphopeptide binding; inhibition, %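 (tested at about 20 µM)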; 97,000 tested, 0.13% active; AID 693, 2007; in the data active means inhibition above about 34%, passing the limit was not always enough
# CYP2C9 act = human CYP2C9 activators, primary screen, biochemical, luminescence; recombinant CYP2C9, luciferin-H conversion; stronger effect = higher value; factor 1 = untreated enzyme, 0 = blocked; activation factor at 5 µM; 96,000 tested, 1.4% active;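 active means activation factor of 2 or more for CYP2C9 at a 5 µM dose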;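 further: 0 = sulfaphenazole-blocked wells and 1 = vehicle-only wells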
# CYP2C9 inhib = blockers of cytochrome P450 2C9 activity – biochemical, luminescence, ADME assay, primary screen. AID 777, 2007. inhibition, % at 5 µM. 96,000 tested, 20% active. P11712. CYP2C9 Supersomes, luciferin-H conversion;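 active means blocking of liver enzyme CYP2C9 beyond about 50% at 5 µM, limit read from the data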
# The depositor's hits bear a star; nt = not tested or not shown. Hits are enriched below; roughly 28% of the tested compounds scored in any of these assays.
SMILES,CYP2C19 activ,PLK1 inh,CYP2C19 inh,PLK1 PBD inh,CYP2C9 act,CYP2C9 inhib
COC(=O)c1ccc(C(=O)OC)c(NC(=O)CCc2ccc(C)o2)c1,0.5,-8,51*,-8,0.6,37
Cc1ccc(S(=O)(=O)NCCNC(=O)c2ccccc2)cc1,0.5,nt,48,nt,1.3,-29
CCOC(=O)/C(N)=C/c1ncc(C(F)(F)F)cc1Cl,1,-13,-2,0,0.9,5
O=C1CCCN1C(=O)CCC(=O)N1CCCC1=O,1.1,-7,-8,-1,1.1,-9
COc1cccc(C2CC(=O)NC3=C2C(=O)CCC3)c1 (stereo not drawn),1.1,-6,-7,-4,1,2
O=C(CS(=O)(=O)c1cn(Cc2ccc(Cl)cc2)c2ccccc12)N1CCCC1,0.2,-8,76*,16,0.3,70*
CCCS(=O)(=O)c1c(S(=O)(=O)CCC)c2cc(CC)ccn2c1C(=O)OC,0.8,-5,25,-6,0.6,43
COc1ccc(/C=N/NC(=O)c2nc(Cl)c(Cl)c(N)c2Cl)cc1COc1ccccc1F,0.4,-15,62*,12,0.1,87*
O=C(CSc1nc2ccccc2c(=O)[nH]1)c1ccccc1,nt,-2,nt,1,nt,nt
Cc1onc(-c2ccccc2Cl)c1C(=O)OCN1C(=O)c2ccccc2C1=O,0.4,-2,56*,-6,0.8,18
CCCn1nnc(NC(=S)NC(=O)CC)n1,0.3,-10,71*,-12,0.9,8
Brc1cccc(OCCn2ccnc2)c1,0.1,-8,93*,-12,0.4,64*
CN1CCN(S(=O)(=O)c2ccc(N(C)Cc3cccs3)nc2)CC1,1,-14,4,7,1.4,-40
Cc1cc(NC(=O)c2noc3c2CCc2ccccc2-3)no1,1,nt,1,nt,1,-4
COc1ccc(CNC(=O)C2CCN(S(=O)(=O)c3ccc(-c4nn[nH]n4)cc3)CC2)cc1,1.1,-16,-9,-18,0.3,65*
Cc1nnc(SC(=O)N2c3ccccc3Sc3ccccc32)s1,0.8,nt,17,nt,0.8,20
CCc1c(C#N)c(SCCC(=O)Nc2ccc(C)cc2)nc2c1C(=O)CC(C)(C)C2,0,-19,96*,16,0,95*
O=C(c1ccccc1Sc1cccc2ccccc12)N1CCOCC1,nt,-13,nt,-17,nt,nt
COc1ccc(-n2cnc3c(cnn3CCC#N)c2=N)cc1,0.2,-5,77*,17,0.9,8
Cc1noc(C)c1C(=O)NCCC1=CCCCC1,0.5,-2,46,-8,0.7,31
COc1ccc(F)cc1CN1CCN(c2cc(C)nc3c4c(C)cc(C)nc4nn23)CC1,0.9,-5,7,-12,1,4
O=S(=O)(c1ccc(S(=O)(=O)N(Cc2ccc(F)cc2)C2CCCC2)cc1)N1CCCC1,0.3,nt,68*,nt,0.2,77*
CCS(=O)(=O)NCCc1csc(C)n1,1.1,1,-8,3,1,-4
COc1ccc(OC)c(NS(=O)(=O)c2ccc3c(c2)CCC(=O)N3)c1,0.5,-5,53*,6,0.7,32
Cc1cccc(CN2CCN(CC(=O)O)C2=O)c1,nt,-3,nt,5,nt,nt
SMILES,CYP2C19 activ,PLK1 inh,CYP2C19 inh,PLK1 PBD inh,CYP2C9 act,CYP2C9 inhib
Cc1ccc2c(Cl)cc(Cl)c(OCC(=O)Nc3cc(C)on3)c2n1,0.5,-10,50*,17,1.9,-89
CCOC(=O)CCCNC(=O)COC(=O)c1ccc(O)cc1,1.1,-9,-13,-40,2.6*,-164
Cc1ccccc1C(=O)NC(C)c1ccc2c(c1)CCCC2 (stereo not drawn),0.8,-5,18,-25,2.2*,-123
Cc1ccc2c(c1)c1c3n2CCN(C(=O)C2CC2)C3CCC1 (stereo not drawn),0.6,-4,42,-6,0.5,50*
CC(C)CC(=O)NCCNC(=O)c1cc(OCC(F)(F)F)ccc1OCC(F)(F)F,1,2,4,-28,0.1,87*
Cc1ccc(NC(=O)CSCCc2ccccn2)nc1,0.9,-2,6,9,0.9,9
Cc1nn(Cc2c(F)c(F)c(F)c(F)c2F)c(C)c1NC(=O)c1c(-c2ccccc2)nn(-c2ccccc2)c1C,0.7,-3,27,-43,0.6,35
Cc1[nH]c(=O)[nH]c(=O)c1S(=O)(=O)N1CCCC1,0.9,-6,10,-6,0.9,6
Cc1ccc(CCNC(=O)c2ccc(CS(=O)(=O)Cc3ccccc3F)o2)cc1,0.2,-5,75*,-22,0,98*
N#CCC(=O)N/N=C/c1ccc(Sc2nc3ccccc3s2)o1,0.2,-15,78*,-16,0.8,18
Cc1noc(/C=C/N(C)C)c1S(=O)(=O)N1CCCC(C(=O)NC(C)c2ccccc2)C1 (stereo not drawn),0.7,2,34,-19,0.3,68*
Cc1nn(C)cc1CNC(=O)COc1ccc(Cl)cc1Cl,nt,9,nt,0,nt,nt
CCOc1cc(C)cc2oc(=O)cc(-c3ccccc3)c12,0.8,-4,19,-3,0.5,55*
COc1ccccc1NC(=O)Cc1coc2cc(C)ccc12,0.4,3,64*,5,0.6,42
COc1ccc(NC(=O)C(c2ccc(OC)cc2)N(C)C(=O)c2cnccn2)cc1 (stereo not drawn),0.7,nt,30,nt,0.7,34
O=C1c2ccccc2C(=O)N1OCc1cccc(Cl)c1,0.2,-15,76*,-7,1.1,-5
CCn1c(O)c(C=NCCN2CCOCC2)sc1=S,0.8,-3,21,10,1,-2
CN(c1ccccc1)c1nc(-n2ccnc2)nc(-n2ccnc2)n1,0.2,-4,79*,-15,0.6,44
COc1cccc(NS(=O)(=O)c2ccc3[nH]cc(C(=O)N(C)Cc4ccco4)c(=O)c3c2)c1,0.5,-11,48,-7,0.3,71*
Cc1ccc(C(=O)Cn2cnc3ccccc3c2=O)cc1C,0.8,-1,24,-10,0.8,18
CC(C)Cn1c(SCC(=O)NCc2ccc(Cl)cc2)nnc1-c1cccc(S(=O)(=O)N2CCOCC2)c1,0.8,-10,19,-10,0.4,61*
CN=C(Nc1ccc2c(c1)OCO2)SC1CC(=O)N(c2ccccc2)C1=O (stereo not drawn),nt,-5,nt,-3,nt,nt
CC(C)=C1SC(N2CCN(Cc3ccccc3)CC2)=NC1=O,0.4,nt,57*,nt,1.2,-20
